# Compound activity as filed in PubChem BioAssay.
# NS1 function inh = inhibitors of influenza NS1 protein function; actives 0.4% (n = 270,000); Potency, µM (titrated, usually from 46.1 µM); note: actives are rising curves; nearly all actives have a fitted effect of over 50% in size
#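 OD600 was taken as the measure of yeast growth restored by compound in an NS1-expressing S. cerevisiae strain. Cells had been washed out of glucose medium and diluted 1:100 into galactose -URA medium, pH 6.0.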
# Pf growth 48h = inhibits P. falciparum growth in the first generation, 48 h; Potency, µM (series often up to 28.7 µM), usual class: inhibitors; P. falciparum luciferase growth in erythrocytes, 48 h; AID 504832; actives 5.9% (n = 310,000); active = well fitted inhibition curve with a large enough effect; inconclusive = small, poorly fitted or top-dose-only effect, or another doubt; inactive = no such curve, though single readings can be large or run the other way
#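 Luciferase-expressing parasites in RBCs, 2% Hct / 0.1% parasitemia final; RPMI 1640 + 0.5% Albumax; 37 C, 5% CO2, one generation; luminescence read-out, lower signal = inhibition.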
# Pf growth 96h = inhibits malaria parasite growth, 96 h; P. falciparum luciferase reporter growth, 96 h; actives 6.9% (n = 320,000); Potency, µM (doses to about 28.7 µM), most hits filed as inhibitors; active = well fitted inhibition curve with a large enough effect; inconclusive = small, poorly fitted or top-dose-only effect, or another doubt; inactive = no such curve, though single readings can be large or run the other way
#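 Cell-based qHTS: luciferase-tagged P. falciparum in erythrocytes (2% hematocrit, 0.05% parasitemia final) incubated with compounds for 96 hours, 37 C, 5% CO2; luciferase detection reagent then added and luminescence measured.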
# SARS PLP yeast = SARS-CoV PLP inhibition in yeast. S. cerevisiae expressing SARS-CoV PLpro, growth rescue. Potency, µM (top dose mostly 32.9 µM), usual class: activators. actives 0.19% (n = 330,000); note: nearly all actives have a fitted effect of over 55% in size
# Hits are given with their value; n = inactive; u = inconclusive; x = no result given; [ ] = dose if it differs, or a comment. Shown are actives, neighbours in structure and some others; about 10% of the full set was active somewhere. Unless noted, calls come from the whole dose curve.
SMILES,NS1 function inh,Pf growth 48h,Pf growth 96h,SARS PLP yeast
CCC1(CC)NC(=O)N(CC(=O)NC(=O)NCc2ccccc2)C1=O,n,n,n,n
O=C(Nc1ccc(Cn2cccn2)cc1)c1ccc(COc2ccccc2Br)cc1,n,n,11.7µM,n
O=C(c1ccc(N2CCCS2(=O)=O)cc1)N1CCN(c2ccccc2)CC1,n,n,n,n
COc1cc(NC(=O)CSc2ccc(-c3ccccn3)nn2)cc(OC)c1,n,u,u,n
COCCN(CCOC)C(=O)c1ccc(CSc2nc3ccccc3s2)cc1,n,n,n,n
COc1ccccc1C(=O)NCCC(=O)Nc1ncccc1O,n,n,n,n
COc1ccc([N+](=O)[O-])cc1Nc1c2ccccc2nc2ccccc12,n,12µM,17µM,n
COc1ccccc1[C@@H]1C(c2cccc(Cl)c2)=NN(c2ccccc2)[C@H]1C(=O)N1CCOC1=O,n,15µM,10µM,n
Cc1ccc(N(CC(O)Cn2c3ccccc3c3ccccc32)S(C)(=O)=O)c(C)c1 (stereo not drawn),n,4.7µM,x,n
Cc1ccc(/C=N/NC(=O)c2cccc(NC(=O)c3ccccc3Cl)c2)o1,n,n,1.2µM,n
O=C(COc1ccc([N+](=O)[O-])cc1)Nc1ccc(N2CCN(C(=O)c3ccco3)CC2)cc1,n,n,5.22µM,n
Cc1ccc2cc3cc(C(=O)NCc4ccco4)oc3nc2c1,n,2.9µM,u,n
O=[As](O)(O)c1ccc2nc3cc([As](=O)(O)O)ccc3nc2c1,n,x,x,x
O=C(Nc1nc(-c2ccccc2)cs1)C1CCCN(S(=O)(=O)c2cccc([N+](=O)[O-])c2)C1 (stereo not drawn),n,x,u,n
COc1ccc(-c2csc(N(CCCN(C)C)C(=O)c3ccc(C)cc3)n2)cc1,n,8.3µM,u,n
Cc1csc(NC(=O)c2ccc(Cl)nc2)n1,n,x,n,n
Cc1nn(CCc2nc(-c3ccco3)cs2)c2[nH]c(=O)cc(C(F)(F)F)c12,n,x,9.3µM,n
CC1(C)Cc2c(cnn2-c2ccccc2)C(NC(=O)C2(C(N)=O)CC2)C1 (stereo not drawn),n,9.3µM,n,n
CCCOc1cccc(C(=O)NCCCNC(=O)c2ccccn2)c1,n,n,n,n
CC(C)c1ccc2oc(-c3ccc(NC(=O)c4ncn[nH]4)cc3)nc2c1,n,u,1.7µM,n
CC(C)(C)CC(=O)O/N=C(\N)c1ccccn1,n,n,13.1µM,n
CCOc1ccccc1-c1nc(-c2cc3ccc(C)cc3[nH]c2=O)no1,n,9.3µM,n,n
COc1cc(CN(C(=O)c2ccco2)c2ccc(C)cc2)ccc1O,n,12µM,u,n
COc1cccc(NC(=O)CCN2CCN(c3ccccc3F)CC2)c1,n,n,12µM,u
COc1cc(/C=C/C(=O)O)cc(OC)c1OC,n,n,n,n
SMILES,NS1 function inh,Pf growth 48h,Pf growth 96h,SARS PLP yeast
COc1c(C)cc(S(=O)(=O)NCCN2CCOCC2)c(C)c1C,n,n,u,n
CCCc1nnc(SCC(=O)Nc2nnc(CC)s2)n1CC1CCCO1 (stereo not drawn),n,n,n,n
CCC(C)(C)NC(=O)C(c1cccn1C)N(C(=O)Cn1nnc2ccccc21)c1ccc(OC)cc1OC (stereo not drawn),n,8.3µM,n,n
O=[N+]([O-])c1ccc(O)c(/C=N/Nc2nn[nH]n2)c1,x,u,n,n
O=C(NC1CCCC1)c1ccc(CNc2c(N3CCOCC3)c(=O)c2=O)cc1,n,x,n,n
O=C(Cn1cnc2ccccc21)Nc1cc(C(F)(F)F)ccc1N1CCOCC1,n,4.7µM,4.1µM,n
Cc1ccc(NC2CCCN(C(=O)c3ccoc3)C2)cc1C (stereo not drawn),n,n,10µM,n
CCOCCCNC(=O)CCCOc1ccccc1,n,n,4.7µM,n
CCN1C=C(Cc2ccccc2C)C2=C(C1)C(c1ccccc1C)C(C#N)=C(N)O2 (stereo not drawn),n,x,2.9µM,n
COC(=O)C1=C(C)N(C)C(=O)NC1c1ccccc1 (stereo not drawn),n,n,n,n
C#CCOCCOCCOCCNc1nc(N2CCN(C(=O)CCCCCCCCCCNC(=O)Cn3cc(CCCCCN)nn3)CC2)nc(N2CCN(C(=O)CCCCCCCCCCNC(=O)[C@@H](CCC(=O)O)n3cc(CCCCCN)nn3)CC2)n1,x,13µM,u,n
COc1ccc(C2Nc3cc(OC)ccc3-n3cccc32)cc1 (stereo not drawn),n,u,n,n
Cc1cc(C(=O)N/N=C/c2ccc(Cl)c([N+](=O)[O-])c2)c(C)n1-c1ccc(F)cc1,n,13.1µM,13.1µM,n
Cc1noc(C)c1C(=O)Nc1ccc(-c2nnc3n2CCCCC3)cc1,x,n,n,n
Cc1ccc(-c2nnc(Nc3ccc4c(c3)OCO4)c3ccccc23)cc1S(=O)(=O)NC(C)C,n,2.94µM,u,n
Cc1ccc(COC(=O)c2cccc(S(=O)(=O)N3CCCCCC3)c2)cc1,x,u,u,n
COc1ccc(N2CCN(Cc3cc(=O)oc4cc5c(cc34)CCCC5)CC2)cc1,u,n,n,u
Oc1cc2c(cc1CN1CCN(c3ccc(F)cc3)CC1)OCO2,n,u,n,n
CN(C)C(CNS(=O)(=O)c1cc([N+](=O)[O-])ccc1Cl)c1ccco1 (stereo not drawn),x,x,x,n
CCOc1ccc(NC(=O)CN(C)C(=O)C2CCCC2)cc1OCC,x,n,n,n
CCN1C(=O)[C@@H]2[C@@H](c3ccc(-c4ccc5c(c4)OCO5)cc3)N3CCCC[C@@]3(C(=O)OC)[C@@H]2C1=O,x,u,13µM,n
Cc1cccc(C(=O)Nc2ccc(N3CCC(CCN4CCOCC4)CC3)c(C(=O)O)c2)c1,x,n,n,n
CCN(CC)S(=O)(=O)c1ccc(/C=C/C(=O)NC2CCCCC2)cc1,n,u,4.7µM,n
O=C1C2C3C=CC(C4CC34)C2C(=O)N1c1ccc2c(c1)OCO2 (stereo not drawn),x,n,n,n
Cc1cc(C)c(C#N)c(Oc2ccc(O)cc2)n1,n,n,5.2µM,n
SMILES,NS1 function inh,Pf growth 48h,Pf growth 96h,SARS PLP yeast
Cc1ccc(S(=O)(=O)N2CCN(C(=O)C3CCN(C(=O)c4ccc(F)cc4)CC3)CC2)c(C)c1,x,13µM,u,n
COc1cc2c(cc1OC)C(c1cccs1)NCC2 (stereo not drawn),n,n,n,n
CN(C)C(CNC(=O)c1cc(S(=O)(=O)N(C)c2ccccc2)ccc1Cl)c1cccs1 (stereo not drawn),n,u,u,n
COc1cccc(-n2nnc3c(=O)n(Cc4c(F)cccc4Cl)cnc32)c1,n,n,9.3µM,n
CC(=O)N1N=C(c2ccccc2)CC1c1ccc(F)cc1 (stereo not drawn),n,n,n,n
Cc1csc(Nc2nc(N)c(C(=O)Nc3ccccc3)o2)n1,n,n[0.00184 µM],3.3µM,n
Cc1nn(-c2ccccc2)c(C)c1C(=O)OCC(=O)N1CCN(S(=O)(=O)c2ccccc2)CC1,n,n,n,n
CCOC(=O)c1sc(N)c(C#N)c1CSc1nnc(C2CCCCC2)n1N,n,x,10µM,n
